According to PubChem BioAssay (NCATS):
Inconclusive results are not listed. Where a call stands in place of a potency, no number is given. A number with no mark means an inactive call. The source made the active and inactive calls. Unless noted, calls come from the whole dose curve; as a rule, active = well fitted curve in the direction sought with a large enough effect; inconclusive = small, poorly fitted or top-dose-only effect, or another doubt; inactive = no such curve, though single readings can be large; an effect the other way counts as inactive or inconclusive.

Key:
[1] = target: Peroxisome proliferator-activated receptor delta (Homo sapiens) (UniProt Q03181); test: qHTS assay for small molecule antagonists of peroxisome proliferator-activated receptor delta signaling (AID 588535; active = well fitted inhibition curve with a large enough effect in the signal ratio, with a control signal flat, not every such curve was filed as active; the % refers to the signal ratio)
Method in brief: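 Antagonist-mode qHTS using GeneBLAzer PPAR-delta-UAS-bla HEK293T cells; compound exposure 18 hrs at 37 C over a titration. Ratiometric CCF4 fluorescence at 460/530 nm; concentration-response points fitted to the Hill equation.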

[2] = target: Peroxisome proliferator-activated receptor gamma (Homo sapiens) (UniProt P37231); test: qHTS assay for small molecule agonists of peroxisome proliferator-activated receptor gamma signaling (AID 588536; active = well fitted curve in the direction sought with a large enough effect in the signal ratio, with a control signal flat, not every such curve was filed as active; the % refers to the signal ratio)
Method in brief: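 Beta-lactamase reporter read-out: CCF4 fluorescence (ex 405, em 460/530 nm) after 2 h at RT. HEK293 GeneBLAzer cells were treated for 16 h at 37 C. Hill fits gave EC50 and efficacy versus 2 uM rosiglitazone (100%) and DMSO (0%).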

[3] = target: Peroxisome proliferator-activated receptor gamma (Homo sapiens) (UniProt P37231); test: qHTS assay for small molecule antagonists of peroxisome proliferator-activated receptor gamma signaling (AID 588537; active = well fitted inhibition curve with a large enough effect in the signal ratio, with a control signal flat, not every such curve was filed as active; the % refers to the signal ratio;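 note: reporter cells co-stimulated with 50 nM rosiglitazone agonist during compound treatment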)
Method in brief: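 Cell-based beta-lactamase assay; GW9662 served as the antagonist control. Stimulation used rosiglitazone, final 50 nM, 16 h, 37 C.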

[4] = target: Thyroid hormone receptor beta (Homo sapiens) (UniProt P10828); test: qHTS assay for small molecule antagonists of thyroid hormone receptor beta signaling (AID 588547; active = well fitted inhibition curve with a large enough effect in the signal ratio, with a control signal flat, not every such curve was filed as active; the % refers to the signal ratio;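 note: cells stimulated with 0.4 nM T3 agonist during compound exposure; series mostly up to about 77 µM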); conditions: TR-UAS-bla HEK293, beta-lactamase ratio, antagonist mode, 18 h
Method in brief: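 Inhibition of T3-driven (0.4nM final) beta-lactamase reporter activity was measured over 0.59 nM to 92 uM compound after 18 h at 37 C. The cells were GripTite HEK293 TR-UAS-bla in charcoal/dextran-stripped serum, with CCF4 ratio read-out and IC50 from Hill fits.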

[5] = qHTS assay for small molecule activators of the nuclear factor-kappa B (NF-kB) signaling pathway (AID 651749; active = well fitted activation curve with a large enough effect in the signal ratio; the % refers to the signal ratio; note: series mostly up to about 77 µM); conditions: NF-kB-bla ME-180 cells, beta-lactamase FRET ratio, 16 h; activation: stronger effect = higher value
Method in brief: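 FRET-based beta-lactamase detection in ME-180 cells reports NF-kB response-element-driven transcription following overnight (16 hr) compound treatment.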

[6] = qHTS for Inhibitors of the vitamin D receptor (VDR): Hit Validation using a Texas Red Assay (AID 602201); note: potency is the fitted concentration of half-maximal effect
Method in brief: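 After a 2-hour room-temperature incubation, polarization of Texas-Red emission was read (Ex 595 nm/Em 615 nm). Final mix contained 7 nM Texas Red, 1.5 uM VDR-LBD and LG19078.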

[7] = target: Tumor susceptibility gene 101 protein (Homo sapiens) (UniProt Q99816); test: qHTS Assay for Iinhibitors of HIV-1 Budding by Blocking the Interaction of PTAP/TSG101: Hit Validation (AID 651600); note: potency is the fitted concentration of half-maximal effect; nearly all actives have a fitted effect of over 70% in size
Method in brief: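 Fluorescence polarization binding assay: Tsg101 binding domain (10 uM final) pre-dispensed with compounds, then FITC-labeled PTAP-motif peptide (50 nM final) added; 20 min at r.t. in HEPES pH 7.5 buffer with NaCl, Tween 20, EDTA, TCEP.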

Sequence of Peroxisome proliferator-activated receptor delta (Homo sapiens) (Q03181 whole entry, looked up): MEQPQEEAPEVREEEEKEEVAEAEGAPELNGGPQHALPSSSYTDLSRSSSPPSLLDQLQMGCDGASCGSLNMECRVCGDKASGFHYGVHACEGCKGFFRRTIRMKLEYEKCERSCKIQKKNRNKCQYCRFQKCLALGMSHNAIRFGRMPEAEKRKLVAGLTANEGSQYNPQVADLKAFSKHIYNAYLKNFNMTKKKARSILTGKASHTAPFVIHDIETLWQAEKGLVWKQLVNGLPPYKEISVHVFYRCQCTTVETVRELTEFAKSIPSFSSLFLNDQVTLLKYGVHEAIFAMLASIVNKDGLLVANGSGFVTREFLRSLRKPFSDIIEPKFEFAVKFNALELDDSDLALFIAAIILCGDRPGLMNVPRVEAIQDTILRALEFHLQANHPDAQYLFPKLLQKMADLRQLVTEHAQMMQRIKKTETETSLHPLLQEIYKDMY
Sequence of Thyroid hormone receptor beta (Homo sapiens) (P10828 whole entry, looked up): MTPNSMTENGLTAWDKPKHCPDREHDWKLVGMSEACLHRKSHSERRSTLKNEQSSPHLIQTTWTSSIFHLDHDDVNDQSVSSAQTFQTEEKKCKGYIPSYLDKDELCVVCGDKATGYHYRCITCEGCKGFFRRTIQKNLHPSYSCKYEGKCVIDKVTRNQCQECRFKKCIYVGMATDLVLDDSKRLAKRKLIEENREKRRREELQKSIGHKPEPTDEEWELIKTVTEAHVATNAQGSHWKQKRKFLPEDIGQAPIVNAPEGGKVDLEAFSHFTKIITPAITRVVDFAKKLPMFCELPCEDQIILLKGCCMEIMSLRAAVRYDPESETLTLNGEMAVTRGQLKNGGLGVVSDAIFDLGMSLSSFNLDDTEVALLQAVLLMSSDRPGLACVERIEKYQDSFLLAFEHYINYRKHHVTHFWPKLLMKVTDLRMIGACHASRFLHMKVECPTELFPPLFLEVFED
Sequence of Peroxisome proliferator-activated receptor gamma (Homo sapiens) (P37231 whole entry, looked up): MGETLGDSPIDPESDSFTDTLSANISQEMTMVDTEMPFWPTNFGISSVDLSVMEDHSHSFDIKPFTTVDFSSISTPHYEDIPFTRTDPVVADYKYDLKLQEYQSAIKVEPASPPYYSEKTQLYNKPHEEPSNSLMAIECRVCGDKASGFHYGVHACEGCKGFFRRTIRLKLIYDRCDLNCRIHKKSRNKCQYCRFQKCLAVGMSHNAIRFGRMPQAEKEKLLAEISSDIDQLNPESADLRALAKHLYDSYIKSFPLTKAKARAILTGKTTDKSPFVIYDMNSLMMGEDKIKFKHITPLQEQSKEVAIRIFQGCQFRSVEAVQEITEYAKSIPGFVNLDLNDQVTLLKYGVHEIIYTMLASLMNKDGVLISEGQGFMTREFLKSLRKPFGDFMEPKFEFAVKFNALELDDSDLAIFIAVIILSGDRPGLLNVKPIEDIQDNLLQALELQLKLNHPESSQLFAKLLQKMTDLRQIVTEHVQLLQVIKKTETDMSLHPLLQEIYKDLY
Sequence of Tumor susceptibility gene 101 protein (Homo sapiens) (Q99816 whole entry, looked up, the tested form may be a part): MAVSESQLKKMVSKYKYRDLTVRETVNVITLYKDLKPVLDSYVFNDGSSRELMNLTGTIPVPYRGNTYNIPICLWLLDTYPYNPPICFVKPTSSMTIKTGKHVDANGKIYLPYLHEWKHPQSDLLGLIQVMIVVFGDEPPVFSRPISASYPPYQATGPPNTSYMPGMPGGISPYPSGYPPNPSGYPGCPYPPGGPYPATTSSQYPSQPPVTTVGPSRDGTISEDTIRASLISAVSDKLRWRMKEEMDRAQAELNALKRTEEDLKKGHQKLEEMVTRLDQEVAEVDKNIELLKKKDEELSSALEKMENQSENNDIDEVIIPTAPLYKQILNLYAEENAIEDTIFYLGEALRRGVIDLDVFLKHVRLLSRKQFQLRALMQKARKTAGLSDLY

O=C(Cl)c1cccc(C(=O)Cl)c1
Potency [1]: inactive | outcome [2]: inactive | Potency [3]: inactive | activity change % (negative = inhibition) [4]: -4.29%

CCCOC(=O)NCCCN(C)C
Potency [3]: inactive | activity change % (negative = inhibition) [4]: 1.87%

S=C([S-])NCCNC(=S)[S-].[Mn+2]
outcome [2]: inactive | Potency [3]: inactive | activity change % (negative = inhibition) [4]: -12.7%

C[C@]12CC[C@@H]3c4ccc(O)cc4CC[C@H]3[C@@H]1CC[C@H]2O
outcome [2]: inactive | activity change % (negative = inhibition) [4]: -9.59%

Clc1nc(Cl)c(Cl)c(Cl)c1Cl
Potency [1]: inactive | outcome [2]: inactive | Potency [3]: inactive | activity change % (negative = inhibition) [4]: -13.1% | activation [5]: -1.8%

O=C(/C=C/c1cccc([N+](=O)[O-])c1)c1cccs1
Potency [6]: 14.1 µM (active)

Nc1ccc(Nc2ccccc2)cc1
outcome [2]: inactive | activation [5]: 0.195%

CCCCCOC(=O)COc1cc(N2C(=O)C3=C(CCCC3)C2=O)c(F)cc1Cl
activity change % (negative = inhibition) [4]: 4.65%

CS(=O)(=O)c1nc(-c2ccccc2)cc(C(F)(F)F)n1
Potency [6]: 10 µM (active)

C=C(C)C(=O)OCCC[Si](Cl)(Cl)Cl
Potency [1]: inactive | outcome [2]: inactive | Potency [3]: inactive | activation [5]: -0.259%

O=[N+]([O-])c1ccc(O)cc1C(F)(F)F
Potency [1]: inactive | Potency [3]: inactive

Cc1ccc(CSC2=NS(=O)(=O)c3ccccc32)cc1
Potency [6]: 7.94 µM (active)

Brc1ccc(Oc2ccc(Br)cc2)cc1
Potency [1]: inactive | activity change % (negative = inhibition) [4]: 11%

C=C(C)C(=O)OCCC[Si](OC)(OC)OC
Potency [1]: inactive | outcome [2]: inactive | Potency [3]: inactive | activity change % (negative = inhibition) [4]: 2.39% | activation [5]: -3.72%

O=C=NC1CCC(CC2CCC(N=C=O)CC2)CC1 (centres undefined)
Potency [1]: inactive | Potency [3]: inactive

CCCCCCC(C)OC(=O)COc1nc(F)c(Cl)c(N)c1Cl (centres undefined)
activation [5]: 3.49%

COc1ccc(OC)c(-c2c3cc(O)c(=O)cc-3oc3cc(O)c(O)cc23)c1
Potency [7]: 32.6 µM (active)
